Measurements as given in PubChem BioAssay AID2018 (Sanford-Burnham Center for Chemical Genomics, 2009).
About 600 (50%) of roughly 1,200 compounds were called active. No stated cut-off is given here; in the data, active means inhibition above about 42%; inactive means the rest. The set was probably picked from earlier hits. Some of the results follow. Measured potencies and affinities stand elsewhere.

Target: SUMO-conjugating enzyme UBC9 (Homo sapiens) (UniProt P63279)
Experiment: SUMOylation inhibitor hit validation, confirmation, SUMOylation inhibitor project, biochemical, AlphaScreen (AID 2018)
Conditions: AlphaScreen in vitro SUMOylation assay; at 35 µM; hits give high values

Sequence of SUMO-conjugating enzyme UBC9 (Homo sapiens) (P63279 whole entry, looked up): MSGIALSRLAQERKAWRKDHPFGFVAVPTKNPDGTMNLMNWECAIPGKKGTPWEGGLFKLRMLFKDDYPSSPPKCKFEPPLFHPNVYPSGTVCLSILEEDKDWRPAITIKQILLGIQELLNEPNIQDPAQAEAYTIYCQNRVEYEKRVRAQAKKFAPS

SMILES | inhibition
CCOc1ccc(C2Nc3cccc4cccc(c34)N2)cc1OC | 73.4% (active)
CCOc1cc(CNc2cccc3ccccc23)cc(Br)c1OCC(=O)NC(C)(C)C | -1.9% (inactive)
C=CCN(CC=C)c1nc2ccccc2nc1C(C#N)C(=O)OC(C)C (centres undefined) | -10.3% (inactive)
O=c1oc(-c2cccs2)nc2sc3c(c12)CCC3 | -2.8% (inactive)
CC1(C)Nc2ccc(O)cc2-c2c1ssc2=S | 59.8% (active)
CCC(=O)OCCNc1cc(Sc2nc3ccccc3s2)c2nonc2c1[N+](=O)[O-] | 46.1% (active)
Cn1c(C(=O)NCC2CCCO2)cc2c(=O)n3ccccc3nc21 (centres undefined) | -2.8% (inactive)
CC(C)CC(=O)Nc1ccc2oc(-c3cccnc3)nc2c1 | 16.9% (inactive)
O=C1C(NS(=O)(=O)c2cccs2)=C(N2CCN(c3cccc(C(F)(F)F)c3)CC2)C(=O)c2ccccc21 | 88.2% (active)
CC1=CC2(O)OCCN(CCO)C2=CC1=O (centres undefined) | 8.3% (inactive)
O=[N+]([O-])c1c(NCCO)cc(N2CCCCCC2)c2nonc12 | 6% (inactive)
CC1CCN(Cc2cc(=O)oc3cc(O)c(Cl)cc23)CC1 | -10.6% (inactive)
O=C1/C(=C\c2ccco2)SC(=S)N1C1CCS(=O)(=O)C1 (centres undefined) | 39.6% (inactive)
Cc1c(C(=O)c2ccc(F)cc2F)c2ccccn2c1CCC#N | 15.4% (inactive)
Nc1ccc(O)cc1C(=O)OCC(=O)c1ccc(C2CCCCC2)cc1 | 29.2% (inactive)
O=C1NNC(c2ccccc2)=N/C1=C\c1ccccc1Cl | 101% (active)
Cc1ccc(-n2c(SCC(=O)Nc3ccc4c5c(cccc35)CC4)nc(O)cc2=O)cc1 | 30.4% (inactive)
Cc1ccc(N2CSC3=C(C#N)C(c4cccs4)CC(=O)N3C2)cc1 (centres undefined) | 38.3% (inactive)
N#Cc1c(N)n(CCOC(=O)c2ccc(Cl)cc2)c2nc3ccccc3nc12 | -17.7% (inactive)
O=c1c2ccccc2nc2n1CCC2 | 97.9% (active)
CCC(=O)N1CCc2cc(S(=O)(=O)NC(C(=O)NCc3ccc(C)cc3)C(C)C)ccc21 (centres undefined) | 37.4% (inactive)
COCC(C)N1C(=O)Cc2c1nc(N)c1c(N)nc(N3CCN(c4ccccc4F)CC3)c(C#N)c21 (centres undefined) | 37.8% (inactive)

SMILES | inhibition
O=C(c1cccn2c(=O)c3cc(Cl)ccc3nc12)N1CCOCC1 | 5.9% (inactive)
N#Cc1c(N)n(-c2cccc(C(=O)O)c2)c2nc3ccccc3nc12 | 43% (active)
NNC(=O)c1oc2nc(-c3ccco3)cc(-c3ccco3)c2c1N | 56.6% (active)
CCOCCCN1CN(Cc2ccco2)CNC1=S | 4.1% (inactive)
Cc1ccc(NC(=S)Nc2cccc3ccccc23)cc1 | 19.1% (inactive)
CC1=NN(c2ccc(Br)cc2)C(=O)/C1=C/c1cccs1 | 59.4% (active)
O=C(NCCNc1ccc2ccccc2c1)c1cccn2c(=O)c3sccc3nc12 | 23.7% (inactive)
Cc1ccc(Cn2cccc(NS(C)(=O)=O)c2=O)cc1 | 26.5% (inactive)
Cc1cccn2c(=O)c3cc(C(=O)NC4CCCCCC4)sc3nc12 | 33.8% (inactive)
Cn1c(CNc2ccc(O)cc2)nc2ccccc21 | 16.9% (inactive)
Cc1nc2c3cc(F)ccc3n(Cc3ccc(F)cc3)c2s1 | 20.7% (inactive)
COc1cc(OC)cc(-c2nc(-c3ccccc3)no2)c1 | -70.2% (inactive)
N#Cc1c2ccc(OCC(N)=O)cc2n2ccccc12 | 56.5% (active)
COc1ccc(-c2cc(C(F)(F)F)n3ncc(C(=O)NCc4ccco4)c3n2)cc1 | 32.4% (inactive)
COc1ccccc1NC(=O)CSc1ccc2nnc(-c3ccccn3)n2n1 | 14.2% (inactive)
S=c1[nH]nc(-c2ccncc2)n1/N=C/c1ccccc1Cl | 20.2% (inactive)
COc1ccccc1NC(=O)Cn1nc(C)n2cccc2c1=O | 0.4% (inactive)
O=[N+]([O-])c1ccc(C=Nc2cccc3ccccc23)s1 | 82.6% (active)
N#CC(C(=O)NC1CC1)c1nc2ccccc2nc1N1CCCC1 (centres undefined) | 29% (inactive)
Cc1cc2c(N)cccc2nn1 | 101% (active)
Cc1ccc(-c2nc3cc(N)ccc3o2)cc1 | 11.5% (inactive)
Cc1cc(C)c(S(=O)(=O)/N=C2/C=C(SCC(=O)O)C(=O)c3ccccc32)cc1C | 95.8% (active)

SMILES | inhibition
Cc1nn(-c2ccccn2)c2c1C(=O)C(Br)CC2 (centres undefined) | 97.2% (active)
COc1cccc(C(c2c(C)[nH]n(-c3ccccc3)c2=O)c2c(C)[nH]n(-c3ccccc3)c2=O)c1OC | 89.3% (active)
Cc1oc2c(c1C(=O)O)C(=O)c1ccccc1C2=O | 86.7% (active)
CN(C)S(=O)(=O)c1cc(NC(=O)CNCc2ccccc2)ccc1Cl | -19.5% (inactive)
O=C1C=C(NCc2ccccc2)c2ccccc2C1=O | 102% (active)
CN(C)c1cc(N/N=C/c2ccccc2C(F)(F)F)nc(N(C)C)n1 | 72.9% (active)
COc1ccc(-n2c(NC(=O)c3ccco3)c(C#N)c3nc4ccccc4nc32)cc1 | 101% (active)
COc1ccccc1Oc1c(C)oc2c(CN3CCN(C)CC3)c(O)ccc2c1=O | 7% (inactive)
Cc1nc2ccc(-c3nc4cc(N)ccc4o3)cc2[nH]1 | -11.6% (inactive)
COc1ccc(CC2S/C(=N/N=C/c3ccccc3O)NC2=O)cc1 (centres undefined) | 19% (inactive)
C/C(CCc1ccco1)=N\NC(=O)CNc1cccc2ccccc12 | 6.1% (inactive)
COc1ccc(C(c2c(C)[nH]n(-c3ccccc3)c2=O)c2c(C)[nH]n(-c3ccccc3)c2=O)cc1OC | 101% (active)
N#Cc1cnn2c(-c3ccccc3)ccnc12 | 3.3% (inactive)
COc1ccc2nc(-c3ccco3)c(-c3ccco3)nc2c1 | 76.8% (active)
O=C(O)/C=C\c1cn(-c2ccccc2)nc1-c1cc2ccccc2o1 | 27.9% (inactive)
COc1ccc2c(c1)CC/C(=C\Nc1ccc3c(c1)OCO3)C2=O | 97.5% (active)
Oc1cccc(C=NCc2ccccc2)c1O | 51.5% (active)
COCCCn1c(C(=O)N2CCOCC2)cc2c(=O)n3ccccc3nc21 | 2.8% (inactive)
COc1cc(CNc2ccc(O)cc2)cc(Br)c1OCc1ccccc1 | 89.1% (active)
O=C1CC(c2ccco2)CC(O)=C1C=Nc1cc(Cl)ccc1Cl (centres undefined) | 17.2% (inactive)
